Some test systems named below: NCI-H23 lung; NCI-H226 lung; NCI-H322M lung; HOP-62 NSCLC; NCI-H460 lung; HOP-92 NSCLC; NCI-H522 lung; A549/ATCC NSCLC; 786-0 renal; COLO 205 colon; DU-145 prostate; K-562 leukemia; MALME-3M melanoma; MDA-MB-231 breast; RXF 393 renal; SF-268 CNS; SF-295 CNS; SF-539 CNS; UACC-257 melanoma; M14 melanoma.
Test in all cases: NCI-60 one-dose screen, 48 h (100 = growth as untreated, 0 = no growth, -100 = all killed)
What all share (conditions): 10 µM unless noted

About 83,000 compounds went through this panel and 20% of them were active in at least one assay; those are over-represented in the sample as a whole.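 The test compound was applied at a single concentration to cells in 96-well plates for 48 hours, and percent growth was recorded.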 Values without a mark were called inactive. The source made the active and inactive calls. The calls were made as follows: active = growth percent below 10; inactive = the rest.

As to `COc1cc(-c2nc(-c3ccccc3)[nH]c2-c2ccnc(NCCCNS(=O)(=O)c3cccc(F)c3)n2)ccc1F`, the growth was 101% in the assay with NCI-H23 lung; 83.9% in the assay on NCI-H226 lung; 102% in the assay with NCI-H322M lung; 130% in the assay on HOP-62 NSCLC; 94.2% in the assay on NCI-H460 lung; 134% in the assay on HOP-92 NSCLC. Besides, the growth with NCI-H522 lung is 85.4%; in the assay on A549/ATCC NSCLC, 87.1%; in the assay on 786-0 renal it was 98.4%; with COLO 205 colon, 93%; in the assay on DU-145 prostate it was 87.1%; in the assay on K-562 leukemia, 63.6%. Besides, the growth with MALME-3M melanoma was 95.6%; in the assay with MDA-MB-231 breast it was 94.3%; in the assay with RXF 393 renal it was 92.2%; in the assay on SF-268 CNS it was 89.1%; in the assay with SF-295 CNS, 102%; in the assay with SF-539 CNS, 98.6%. In addition, the figures for the growth in the assay with UACC-257 melanoma and with M14 melanoma were 115% and 93.3%, respectively.
For the compound `Nn1c(=O)n(-c2cccc(C(F)(F)F)c2)c(=O)c2cc(-c3ccc(F)cc3F)ccc21`, the growth in the assay with NCI-H23 lung was -6.15% (active); in the assay on NCI-H226 lung it was 16.5%; in the assay on NCI-H322M lung, 5.15% (active); in the assay on HOP-62 NSCLC, 2.28% (active); with NCI-H460 lung, 6.49% (active); in the assay on HOP-92 NSCLC, -35.6% (active). Besides, the growth with NCI-H522 lung is -2.03% (active); in the assay on A549/ATCC NSCLC, 5.13% (active); in the assay on 786-0 renal it was 45.7%; with COLO 205 colon, 65.2%; in the assay with DU-145 prostate it was 24.4%; with K-562 leukemia, 6.85% (active). Further, the growth in the assay with MALME-3M melanoma is -17.2% (active); with MDA-MB-231 breast, -10.2% (active); with RXF 393 renal, 3.65% (active); with SF-268 CNS it was 17.8%; in the assay with SF-295 CNS, -4.06% (active); in the assay on SF-539 CNS, 19.4%. In addition, the growth was -8.9% (active) with UACC-257 melanoma and 17.1% with M14 melanoma.
With `CN(C)c1ccc(/C=N/Nc2nc(N/N=C/c3ccc(N(C)C)cc3)nc(N3CCCCC3)n2)cc1`, the growth was 96.7% in the assay on NCI-H23 lung; 102% with NCI-H226 lung; 100% in the assay on NCI-H322M lung; 81.8% in the assay with HOP-62 NSCLC; 70.9% with NCI-H460 lung; 84% with HOP-92 NSCLC. Also, the growth in the assay with NCI-H522 lung was 96.2%; in the assay on A549/ATCC NSCLC it was 78.5%; in the assay with 786-0 renal it was 88.2%; in the assay on COLO 205 colon, 83.5%; in the assay on DU-145 prostate it was 77.5%; in the assay with K-562 leukemia it was 3.08% (active). Moreover, the growth is -67.3% (active) in the assay with MALME-3M melanoma; 68.6% in the assay on MDA-MB-231 breast; 93.3% in the assay with RXF 393 renal; 105% in the assay with SF-268 CNS; 107% in the assay on SF-295 CNS; -12.3% (active) in the assay with SF-539 CNS. Further, the growth is 104% with UACC-257 melanoma and 72.8% in the assay with M14 melanoma.
As to `COc1ccc(C2C(C#N)=C(/N=C/c3ccc(Cl)cc3)Oc3c2sc2c(C)cccc32)cc1` (stereo not given), the growth is 26.2% in the assay with NCI-H23 lung; 45.4% with NCI-H226 lung; 44.2% with NCI-H322M lung; 29.8% in the assay with HOP-62 NSCLC; 10.1% with NCI-H460 lung; 30.5% with HOP-92 NSCLC. In addition, the growth in the assay with NCI-H522 lung is -40.8% (active); with A549/ATCC NSCLC, 34.2%; with 786-0 renal it was 39.2%; in the assay with COLO 205 colon it was -22.3% (active); with DU-145 prostate, 26.1%; in the assay on K-562 leukemia, 9.73% (active). For the same compound, the growth in the assay with MALME-3M melanoma was 50.2%; in the assay with MDA-MB-231 breast, 33.9%; in the assay on RXF 393 renal, -5.77% (active); with SF-268 CNS, 52.9%; in the assay with SF-295 CNS it was 8.79% (active); in the assay on SF-539 CNS it was 1.34% (active). The growth in the assay with UACC-257 melanoma was 70.9%; with M14 melanoma it was 0.955% (active).
In the case of `COc1ccccc1/C=C1\Oc2ccc(O)c(O)c2C1=O`, the growth is 93.2% with NCI-H23 lung; 110% with NCI-H226 lung; 102% in the assay on NCI-H322M lung; 99.9% in the assay with HOP-62 NSCLC; 101% in the assay on NCI-H460 lung; 103% in the assay on HOP-92 NSCLC. For the same compound, the growth with NCI-H522 lung is 89.1%; with A549/ATCC NSCLC, 101%; in the assay on 786-0 renal, 94.1%; in the assay on COLO 205 colon, 116%; in the assay with DU-145 prostate it was 98.4%; with K-562 leukemia, 95.6%. In addition, the growth in the assay with MALME-3M melanoma is 102%; in the assay on MDA-MB-231 breast it was 94.9%; in the assay with RXF 393 renal it was 90.2%; with SF-268 CNS it was 102%; with SF-295 CNS, 112%; in the assay on SF-539 CNS it was 91.8%. In addition, the growth with UACC-257 melanoma is 101%; in the assay on M14 melanoma, 95.4%.
On to `CN1CCN(Cc2ccc(NC(=O)c3cncc(C#Cc4cnc5ccc(OCC(F)F)nn45)c3)cc2C(F)(F)F)CC1`, for which the growth was -51.2% (active) in the assay with NCI-H23 lung; -62.6% (active) in the assay with NCI-H226 lung; -35.4% (active) in the assay on NCI-H322M lung; -76.6% (active) with HOP-62 NSCLC; -85% (active) in the assay on NCI-H460 lung; -30.7% (active) with HOP-92 NSCLC. Further, the growth in the assay with NCI-H522 lung is -75.9% (active); with A549/ATCC NSCLC, -61.6% (active); in the assay on 786-0 renal, -90.3% (active); in the assay on COLO 205 colon, -87.7% (active); with DU-145 prostate it was -85.8% (active); with K-562 leukemia, 0.0269% (active). Besides, the growth in the assay on MALME-3M melanoma is -86.2% (active); in the assay with MDA-MB-231 breast, -66.7% (active); in the assay on RXF 393 renal it was -81% (active); in the assay on SF-268 CNS, -56.6% (active); in the assay with SF-295 CNS, -76.6% (active); with SF-539 CNS, -90.6% (active). In addition, the results for the growth in the assay with UACC-257 melanoma and in the assay with M14 melanoma were -33.7% (active) and -89% (active), respectively.
Consider `O=c1oc2ccc(-c3ccc(F)cc3F)cc2c(=O)n1-c1ccc(Br)cc1F`, for which the growth in the assay with NCI-H23 lung is 60%; in the assay on NCI-H226 lung, 77.8%; in the assay on NCI-H322M lung, 71.7%; with HOP-62 NSCLC, 82.9%; with NCI-H460 lung, 45.9%; in the assay on HOP-92 NSCLC, -19.3% (active). Besides, the growth in the assay with NCI-H522 lung is 12.1%; in the assay with A549/ATCC NSCLC, 84.4%; in the assay with 786-0 renal it was 95.2%; in the assay with COLO 205 colon, 121%; with DU-145 prostate it was 85.2%; in the assay on K-562 leukemia, 45.4%. The growth in the assay with MALME-3M melanoma is 61.5%; with MDA-MB-231 breast, 87%; in the assay on RXF 393 renal it was 80.8%; in the assay with SF-268 CNS, 58.6%; in the assay on SF-295 CNS it was 77.6%; in the assay on SF-539 CNS it was 74.3%. In addition, the growth is 48.1% with UACC-257 melanoma and 80.7% in the assay on M14 melanoma.

The record behind these values is PubChem BioAssay (NCI).
